Test results from PubChem BioAssay AID1259343 (VanderVen Lab, College of Veterinary Medicine, Cornell …, 2017).
The campaign covered roughly 6,200 compounds. About 2,900 (47%) were called active. The set was probably picked from earlier hits. This is one part of the list. A number with no mark means an inactive call. No stated cut-off is given here; in the data, active means inhibition above about 50%; inactive means the rest.

Assay: Mycobacterium tuberculosis growth inhibition, primary screen (AID 1259343)
Conditions: inhibition: at 10 µM, stronger effect = higher value; outcome: 10 uM

| Structure (SMILES) | inhibition |
| --- | --- |
| CC(Sc1n[nH]c(-c2ccc(Cl)cc2)n1)C(=O)NCc1ccco1 (configuration not stated) | 42% |
| Cc1ncsc1CCOC(=O)CC12CC3CC(CC(C3)C1)C2 | 103% (active) |
| O=c1[nH]nc(SCc2cc(Cl)ccc2Cl)c(=O)[nH]1 | 54.7% (active) |
| Cc1ccc(NS(=O)(=O)c2ccc(F)cc2[N+](=O)[O-])c(F)c1 | 50.2% (active) |
| O=C(Nc1nnc(C2CC(=O)N(c3ccccc3)C2)o1)C1=COCCO1 (configuration not stated) | 93.6% (active) |
| Cc1cc(=O)[nH]c(-n2nc(C)cc2NC(=O)c2cc(C)oc2C)n1 | 90.8% (active) |
| O=C(/C=C/c1ccc([N+](=O)[O-])s1)Nc1ccc(F)cc1F | 99.5% (active) |
| CNC(=O)C(C#N)C(=O)CCc1cccc(OC2CCCC2)c1 (configuration not stated) | 54.1% (active) |
| CN(Cc1c(F)cccc1Cl)c1cncc(-n2cccn2)n1 | 83.7% (active) |
| CCOc1ccc(-c2ccnc(N3CCN(C(=O)C(=O)OC)CC3)n2)cc1 | 53.2% (active) |
| COc1ccc(OCCSc2nnnn2C2CCCCC2)cc1 | -35.2% |
| Cc1nn(C(C)(C)C)c(C)c1C(=O)NCC1CCCCCCC1 | 80.2% (active) |
| Oc1cccc2ccc(C=Cc3cccc(Br)c3)nc12 | 90.5% (active) |
| N#Cc1cccc(CN2CCN3C(C(=O)NCCCc4ccccc4)=COC3=NC2=O)c1 | 89.4% (active) |
| COc1ccccc1Cn1c(C(=O)N2CCN(C(=O)C(Cl)c3ccccc3)C(C)C2)cc2ccsc21 (configuration not stated) | 35.9% |
| O=C(O)Cc1ccc(NC(=O)c2cccc(Br)c2)cc1 | 89.2% (active) |
| CC(=O)c1cccc(CN2CCC(C(=O)Nc3ccc(Oc4cccnc4)cc3)CC2)c1 | inactive |
| Cc1cc(C)cc(NC(=O)COc2coc(CN3CCc4ccccc43)cc2=O)c1 | 69.1% (active) |
| Cc1ccc(NC2CCCN(C(=O)C3CCCCC3)C2)cc1C (configuration not stated) | 49% |
| O=C(Nc1ccc(Oc2ccccc2)nc1)C1CCN(C(=O)c2cnsn2)CC1 | 93.8% (active) |
| Cn1c(=NC(=O)c2ccc3ccccc3n2)sc2ccccc21 | 45.5% |
| Cn1c(=O)c([N+](=O)[O-])c(N2CCN(Cc3cccc4ccccc34)CC2)c2ccccc21 | 59% (active) |
| Cc1cc(Cl)ccc1OCc1ccc(C(N)=O)cc1 | 68.2% (active) |
| CCCN(CCC)C(=O)c1nn(-c2ccccn2)c2nccc(-c3cccs3)c12 | 41.7% |
| Fc1ccc(NN=Cc2ccc(F)c(F)c2)c(F)c1 | 40.3% |
| CCCCCOc1ncnc2c1sc1nc3c(cc12)COC(C)(C)C3 | 51% (active) |

| Structure (SMILES) | inhibition |
| --- | --- |
| CN(CC(F)(F)C(F)F)S(=O)c1ccc2ccccc2c1 (configuration not stated) | 49% |
| CCCc1cc(=O)[nH]c(-n2nc(C)cc2NC(=O)c2ccc(C)cc2)n1 | 101% (active) |
| Cc1cc(C(=O)O)c(C)n1C | -7.58% |
| CSc1ncc(CN2CCCC(C(=O)c3ccc(Oc4ccccc4)cc3)C2)cn1 (configuration not stated) | 92.1% (active) |
| CC(C)(C)C1CCN(c2ncnc(Oc3ccc(F)cc3)c2N)CC1 | 25.6% |
| CCOc1ccc(-c2ccc(=O)n(Cc3ccccc3)n2)cc1 | 41.1% |
| Cc1ccc2nc(-c3ccccn3)c(NC(C)(C)CC(C)(C)C)n2c1 | 101% (active) |
| Cc1cc(C)cc(C(=O)C=C2NC(=O)CS2)c1 | -74.8% |
| Cc1cc(C)n(CC(O)COc2ccc(C(C)(C)C)cc2)n1 (configuration not stated) | 44.2% |
| C=CCn1c(SCCCC)nc(O)cc1=O | 33.7% |
| Nc1cccc2c([N+](=O)[O-])cccc12 | 8.31% |
| CCCC(C)c1nnc(NC(=O)c2cnc(-c3ccccn3)nc2)s1 (configuration not stated) | -2.11% |
| NC(=O)CC1CCN(Cc2noc(Cc3ccc(Br)cc3)n2)CC1 | 24.6% |
| CN(Cc1ccc(F)cc1)C(=O)NCc1ccc2c(c1)OCO2 | 67.4% (active) |
| COc1cccc(-c2cnnc(NCc3ccccc3OC)n2)c1 | 21.6% |
| Cc1cc(NC(=O)CNC(c2ccccn2)C(C)C)ccc1Cl (configuration not stated) | 79.4% (active) |
| CCCCc1nnc(NC(=O)N2CCc3ccccc3C2)s1 | 33.5% |
| CC(=O)NCCC1CCN(c2nncc(-c3ccc(Cl)cc3)n2)CC1 | 38% |
| O=C(CN1C(=O)CC2(CCCC2)C1=O)c1ccc(Cl)s1 | -28.2% |
| COc1ccc(C(=O)c2ccccc2)c(O)c1O | 68.3% (active) |
| CCOc1ccc(OCCCOc2ccc(C)cc2)cc1 | -3.92% |
| CCc1cc(=O)[nH]c(-n2nc(C)cc2NC(=O)C(C)(C)Oc2ccc(Cl)cc2)n1 | -31% |
| COc1cc(NC(=O)c2ccc(CN3CC=CC3)cc2)cc(OC)c1 | 36.1% |
| COc1cc(C)ccc1S(=O)(=O)NC(=O)C1(C)CCN1C(=O)Cc1ccc(Cl)cc1Cl (configuration not stated) | 47.9% |
| CCOC(C)c1nc(CN2CCc3cc(Br)ccc32)cs1 (configuration not stated) | 28.4% |
| C/C=C/c1c(F)c(F)c(Oc2ccc(C=O)cc2)c(F)c1F | 88.6% (active) |

| Structure (SMILES) | inhibition |
| --- | --- |
| Cc1nc(SCc2ccc(C(=O)O)cc2)nc(N2CCN(C/C=C/c3ccccc3)CC2)c1C | 5.19% |
| CC(CCc1ccccc1)N=c1c([N+](=O)[O-])nn(-c2ccccc2)n1O (configuration not stated) | 102% (active) |
| N#CC(C(=O)COc1cc(F)ccc1F)c1nc2ccccc2s1 (configuration not stated) | 91.5% (active) |
| COc1ccc(OC)c(-c2nc3ccc(Br)cn3c2NC2CCCCC2)c1 | 10.8% |
| CN(Cc1ccccc1C(F)(F)F)c1ncc(C(N)=O)cc1Cl | 39.2% |
| O=C1OCC(CO)(CO)N=C1NNc1ccc(I)cc1 | 36.3% |
| O=C(COc1ccc(Cl)cc1)NC1(c2ccccc2)CCC1 | 29.4% |
| O=C(COc1ccc(Cl)cc1)N1CCC(c2nc(-c3ccc(Cl)cc3F)no2)CC1 | 64.9% (active) |
| Cc1nc2ccc(I)cn2c1C=NNc1ccc(Cl)cc1 | 17.7% |
| Cn1c(=O)c([N+](=O)[O-])c(N2CCN(Cc3ccc(Cl)cc3Cl)CC2)c2ccccc21 | 40.7% |
| COc1ccc(C2=NOC(CNCc3cccc(C(F)(F)F)c3)C2)cc1 (configuration not stated) | 43.6% |
| N#Cc1ccc(-c2ccc(OCC(=O)c3ccc4c(c3)CC(=O)N4)cc2)cc1 | 39.1% |
| O=C(COc1ccccc1)N1CCc2ccc(O)cc2C1 | 68.5% (active) |
| COc1cccc(NC(=O)N2CCN(CCCOC(c3ccc(Cl)cc3)c3ccc(Cl)cc3)CC2)c1 | 15.9% |
| Cc1ccc(CN2CCN(N=CC(Br)=Cc3ccccc3)CC2)c(C)c1 | 98.3% (active) |
| CCc1cc(C=NC2CCCCC2)c(O)s1 | 54.5% (active) |
| O=C(Cn1ccc(=O)[nH]c1=O)NNc1ccc(Cl)c(Cl)c1 | 97.2% (active) |
| CC(C)CCC(C)NC(=O)c1cc(O)cs1 (configuration not stated) | 37.3% |
| C=CCc1ccc(OC(C)C(=O)Nc2ccc(OC)cc2)c(OC)c1 (configuration not stated) | 30.5% |
| O=S(=O)(Nc1ccccc1Br)c1ccccc1Br | 91.4% (active) |
| Cc1ccc(OCC(O)Cn2nnc3ccccc3c2=O)cc1 (configuration not stated) | 35% |
| O=C(Nc1ccc(Oc2cccnc2)cc1)C1CCN(C/C=C/c2ccccc2)CC1 | 28.8% |
| CC(C)(C)c1ccc(OCCCC(=O)NCc2cn[nH]c2)cc1 | 88% (active) |
| Cc1ccc(-c2nc(CN3CCOC(c4ccccc4)C3)cs2)o1 (configuration not stated) | 29.6% |
| OCn1nc(-c2ccc(Cl)cc2Cl)oc1=S | 75.9% (active) |
| C=CCOc1cccc(C2c3c(oc4ccc(C)cc4c3=O)C(=O)N2c2nccs2)c1 (configuration not stated) | 1.57% |

| Structure (SMILES) | inhibition |
| --- | --- |
| Clc1ccc(CNc2c3c(nc4nncn24)CCC3)cc1 | 54.3% (active) |
| COC(=O)CNC(=O)c1ccc([N+](=O)[O-])o1 | 44.5% |
| S=c1[nH]nc(-c2cc(-c3cccs3)nc3ccccc23)o1 | inactive |
| NC(CCCc1ccccc1)c1ccccc1 (configuration not stated) | 15.7% |
| c1ccc(-c2nnc(NC3CCCCC3)s2)cc1 | 28.9% |
| Nc1nc(-c2ccc(F)cc2F)cs1 | 33.6% |
| CN(C)CCNc1cc(-c2ccccc2)nc2c(-c3ccccc3)cnn12 | 70.7% (active) |
| CC1c2cccn2CCN1Cc1csc(Nc2ccccc2)n1 (configuration not stated) | 20.8% |
| COC(=O)c1ccc(CN(Cc2ccc(C)s2)CC2CCCO2)o1 (configuration not stated) | 73.4% (active) |
| Fc1cccc(Cl)c1C1Nc2cccc3cccc(c23)N1 | -12.9% |
| COc1ccc(C=CC(=O)c2ccc3ccccc3c2)cc1 | 60.1% (active) |
| Cc1cccc(-c2nc3c(NCc4ccccc4)nccc3[nH]2)c1 | 68.2% (active) |
| CCn1c(C)c(C(=O)CN(C(=O)c2ccc(Br)cc2)C2CCCCC2)c(C)c1C(=O)OC | 22.6% |
| CCOc1ccccc1C(=O)Oc1ccc2ccc(O)cc2c1 | 40.6% |
| CC1CCN(C(=O)Nc2ccc(Br)cc2)CC1 | 30.1% |
| Cc1ccc(-c2csc(C=Cc3c(C)noc3C)n2)cc1 | 43.6% |
| Cc1c(C(=O)N2CCC(C(N)=O)CC2)nnn1-c1nc(-c2ccccc2)cs1 | 20.4% |
| Cn1c(=O)c([N+](=O)[O-])c(N2CCN(CCOc3ccc(Cl)cc3)CC2)c2ccccc21 | 38.3% |
| O=C(Sc1cccc2cccnc12)c1ccccc1Cl | 92.5% (active) |
| c1ccc(COc2ccc(OCCCn3cnc4ccccc43)cc2)cc1 | 85.3% (active) |
| O=C(NCc1ccc(Oc2ccc(F)cc2)cc1)C1CC=CCC1 (configuration not stated) | 88.9% (active) |
| O=[N+]([O-])c1ccc(C=NNc2ccc(Cl)c(Cl)c2)o1 | 93.2% (active) |
| C(=Nn1c(-c2ccc3c(c2)OCCO3)csc1=NCCc1ccccc1)c1ccccn1 | 30.9% |
| Cc1ccc(Cn2ncc3cc(Br)cnc32)cc1 | 97% (active) |
